Data reported in PubChem BioAssay AID2289 (National Center for Advancing Translational Sciences (NCATS), 2010).
In all, about 340,000 compounds went through this assay and about 3,300 (0.97%) were called active. About 9% were inconclusive and are not listed. Calls come from the whole dose curve; as a rule, active = well fitted inhibition curve with a large enough effect; inconclusive = small, poorly fitted or top-dose-only effect, or effect the other way; inactive = flat fitted curve, though single readings scatter. Some of the results follow.

Assay: qHTS Assay for Modulators of miRNAs and/or Inhibitors of miR-21; note: nearly all actives have a fitted effect of over 55% in size
Settings: HeLa miR-21-FLuc reporter, luciferase luminescence, 48 h; actives lower the signal
Method in brief: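 Compounds were titrated across several concentrations (up to approximately 40 uM) and incubated 48 hours with HeLa miR-21-FLuc reporter cells (miR-21 target sequence downstream of FLuc, endogenous miR-21). Readout was firefly luciferase luminescence after lytic detection reagent.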
Potency is the fitted concentration of half-maximal effect.

Structure (SMILES)	Potency
CC1(C)CC(=O)c2cnc(N3CCc4ccccc43)nc2C1	1.85 µM (active)
Cc1ccoc1C(=O)Nc1cccc(Oc2ccccc2)c1	3.29 µM (active)
Cc1cccc(-n2nnc(-c3nc(-c4cccs4)no3)c2N)c1C	0.0927 µM (active)
Cc1nn2c(N)c(C#N)cnc2c1-c1ccccc1	16.5 µM (active)
Cc1cc(C(=O)CSc2ccc3c(c2)OCCO3)c(C)n1C1CC1	7.36 µM (active)
O=C(Nc1ccccc1)c1ccc(-c2ccccc2)s1	1.85 µM (active)
Cc1ccc(/C=N/Nc2cccc(C(=O)O)c2)s1	0.104 µM (active)
O=C(Nc1ccc(F)cc1F)c1ccc2ncsc2c1	13.1 µM (active)
CC(C)c1ccc(NC(=O)C2=NNC(=O)CC2)cc1	2.33 µM (active)
CCOC(=O)c1c(C)[nH]c(C(=O)OCc2ccccc2F)c1C	0.414 µM (active)
CCOC(=O)c1sc2nc3c(cc2c1N)COC(C)(C)C3	1.17 µM (active)
CCN(CC)c1ccc(-c2nc3cnccc3n2C)cc1	3.69 µM (active)
O=S(=O)(Nc1ccc(-c2nc3cccnc3s2)cc1)c1cc(F)ccc1F	16.5 µM (active)
Cc1ccc(/C(N)=N/OC(=O)COc2ccccc2Cl)cc1	10.4 µM (active)
O=C(CCCC(=O)c1ccc(F)cc1)c1ccc(F)cc1	3.29 µM (active)
COc1ccc(Oc2ncnc3c2oc2ccccc23)cc1	11.7 µM (active)
COCc1cc(C)nc2sc(C(=O)Nc3cc(C)ccc3F)c(N)c12	7.36 µM (active)
c1ccc2c(c1)oc1c(N3CCOCC3)ncnc12	16.5 µM (active)
CCOC(=O)Nc1sc2c(c1C#N)CCC(C)C2 (stereo not given)	5.21 µM (active)
COc1ccc(NC(=O)c2ccco2)c([N+](=O)[O-])c1	7.36 µM (active)
N/C(=N\OC(=O)COc1ccccc1)c1ccccn1	5.21 µM (active)
COc1ccc(CNC(=S)N/N=C(/C)c2ccccc2)cc1	11.7 µM (active)
O/N=C/c1ccnc(SCc2ccccc2)n1	10.4 µM (active)
CCOC(=O)c1sc(=N)n(-c2ccc(OC)cc2)c1C	7.36 µM (active)
CC(C)(C)C(=O)Nc1ccc(-c2nc3ccc(NC(=O)C(C)(C)C)cc3[nH]2)cc1	0.414 µM (active)
CC1CCc2sc3nc(N4CCN(CCO)CC4)n4ncnc4c3c2C1 (stereo not given)	13.1 µM (active)
O=C(O)c1ccc(N/N=C/c2cccc(C(F)(F)F)c2)cc1	1.85 µM (active)

Structure (SMILES)	Potency
CNC(=O)c1c(NC(=O)c2nc3ccccc3s2)sc2c1CCC2	1.31 µM (active)
O=C(NC(=S)Nc1cnc2ccccc2c1)c1ccccc1	0.585 µM (active)
N/C(=N\OC(=O)C12CC3CC(CC(C3)C1)C2)c1ccccn1	5.21 µM (active)
CSCc1ccc(C(=O)Nc2ccc(C(N)=O)cc2)cc1	1.65 µM (active)
Cc1ccccc1-c1nnc(Cc2ccccc2)o1	4.14 µM (active)
O=C(Cn1cnc2ccccc2c1=O)c1ccc(Br)cc1	5.21 µM (active)
N#CC1CC(c2ccccc2)=NN1c1ccccc1[N+](=O)[O-] (stereo not given)	5.85 µM (active)
O=C1c2ccccc2C(=O)c2cc(NC(=O)C3CC3)ccc21	0.736 µM (active)
O=C(c1cnsn1)N1CCC(CO)(Cc2cccc(F)c2)CC1	14.7 µM (active)
COc1ccccc1CN=C1Nc2ccccc2CS1	5.85 µM (active)
O=C(Nc1cc2c(cc1Br)OCCCO2)c1ccccc1	2.33 µM (active)
N=c1nc(N)nc2n1NC(c1ccc(F)cc1)=CS2	16.5 µM (active)
N#Cc1ccccc1OCC(=O)NC(=O)NCc1ccco1	6.56 µM (active)
COCCN(CCOC)S(=O)(=O)c1ccc(C(=O)Nc2sc3c(c2C(N)=O)CCCCC3)cc1	5.21 µM (active)
O=C(c1ccc(-c2cc(Cl)ccc2Cl)o1)N1CCOCC1	18.5 µM (active)
CCCC(=O)Nc1ccc2oc(-c3ccc(O)c(Br)c3)nc2c1	0.927 µM (active)
O=C(COc1ccc(F)cc1Br)NCc1ccccn1	14.7 µM (active)
O=C(N/N=C/c1ccccc1[N+](=O)[O-])c1cccs1	2.93 µM (active)
Cc1ccc(/C=C2\SC(N3CCCC3)=NC2=O)cc1	16.5 µM (active)
CCN(CC)C(=O)c1cc(-c2ccc(Cl)cc2)on1	4.65 µM (active)
CN(C(=O)c1ccc2c(Cl)c3c(nc2c1)CCC3)c1ccccc1	14.7 µM (active)
Cc1cc(C(=O)O/N=C(\N)c2ccncc2)ccc1[N+](=O)[O-]	2.33 µM (active)
O=C(N/N=C1\CCCCc2ccccc21)c1ccccn1	5.85 µM (active)
O=C(O)c1ccc(-c2nnc(-c3ccccc3)o2)cc1	0.329 µM (active)
CNC(=O)/C(C#N)=C/c1ccc(-c2ccc(OC)cc2[N+](=O)[O-])o1	18.5 µM (active)
O=C(CSCc1ccccc1)N=Nc1c(O)[nH]c2ccccc12	16.5 µM (active)
CCN(CC)S(=O)(=O)c1cc(C(=O)Oc2cccc(-c3cnc4ccccc4n3)c2)ccc1Br	1.85 µM (active)

Structure (SMILES)	Potency
Cc1ccc(-n2ncc3c(SCc4ccccc4)ncnc32)cc1	3.29 µM (active)
COc1ccc(C(=O)N=c2sc3c(C)ccc(OC)c3n2C)cc1	0.185 µM (active)
CC(=O)Nc1ccc2c(c1)ncn2-c1ccccc1	7.36 µM (active)
COc1ccc(C2Nc3ccccc3C(=O)N2c2ccc(Cl)cc2)cc1Cn1cc([N+](=O)[O-])cn1 (stereo not given)	0.736 µM (active)
CCOc1cc(-c2nc3ccccc3s2)ccc1O	9.27 µM (active)
CSc1ccccc1OCc1cc(C(=O)N(C)Cc2nonc2C)no1	8.26 µM (active)
Nc1c(C(=O)Nc2ccccc2Br)sc2nc(-c3cccs3)ccc12	7.36 µM (active)
COC(=O)Nc1nnc(/C=C/c2ccc(OC)cc2)s1	4.14 µM (active)
COc1ccc(C2Nc3ccccc3C(=O)N2c2ccc(C)cc2)cc1Cn1nnc2ccccc21 (stereo not given)	6.56 µM (active)
Cc1ccc(OC(=O)c2cccc(S(=O)(=O)N3CCCC3)c2)c(-n2nc3ccccc3n2)c1	2.61 µM (active)
CCOc1ccc(Nc2oc(Cc3ccccc3)nc2C#N)cc1	11.7 µM (active)
Cc1ccc(SC[C@H](c2ccccc2)N2CCN(C)CCC2=O)cc1	9.27 µM (active)
O=C(Nc1ccc(N2CCOCC2)cc1)c1nc2ccccc2s1	0.0826 µM (active)
COc1cccc(NC(=O)C(=O)NCC(c2ccc3c(c2)OCO3)N2CCN(C)CC2)c1 (stereo not given)	4.65 µM (active)
Cc1ccc(NC(=O)CC(=O)c2ccccc2)cc1C	11.7 µM (active)
CCOC(=O)C1(Cc2cccc(OC)c2)CCCN(C(=O)CCN2CCCO2)C1 (stereo not given)	5.85 µM (active)
O=C(O)c1cccc(N/N=C/c2ccc(F)c(F)c2)c1	0.233 µM (active)
O=C(NC1CCCC1)c1cc(-c2ccc(Cl)cc2Cl)on1	5.21 µM (active)
COc1cc(/C=C2\Oc3cc(O)ccc3C2=O)ccc1O	5.21 µM (active)
O=C(CSc1ccccc1)NCCc1ccccc1	14.7 µM (active)
O=c1oc2ccccc2cc1-c1ccccc1	16.5 µM (active)
O=C(N/N=C/c1ccc(N2CCOCC2)cc1)c1cccs1	3.29 µM (active)
O=C(COc1ccc2ccccc2c1Br)NC(=S)Nc1cccc(CO)c1	20.7 µM (active)
O=C(CNC(=O)c1ccco1)Nc1ccc(Br)cc1	11.7 µM (active)
COc1ccc(CNc2nc3nc(C)c(Cl)c(C)n3n2)cc1	16.5 µM (active)
CCC(=O)Nc1ccc(-c2ccc(N3CCCCC3)nn2)cc1	4.14 µM (active)
COc1ccc(NC(=S)Nc2cc(C)[nH]n2)cc1Cl	18.5 µM (active)

Structure (SMILES)	Potency
COc1cc(Cl)cc(/C=C/c2ccc3ccccc3n2)c1OC(C)=O	0.414 µM (active)
COC(=O)c1c(-c2cccnc2)csc1NC(=O)c1ccc2c(c1)OCO2	1.04 µM (active)
COc1ccccc1NC(=O)Nc1nnc(C(C)C)s1	14.7 µM (active)
CCS(=O)(=O)N1Cc2ccccc2CC1C(=O)Nc1nccs1 (stereo not given)	14.7 µM (active)
CCN1CCC2(CC1)Oc1c(OC)cccc1C1CC(c3cccnc3)=NN12 (stereo not given)	11.7 µM (active)
COc1cc(O)sc1C=Nc1ccc(Cl)cc1	7.36 µM (active)
Nc1cccc(C(=O)OCC(=O)c2ccccc2)c1	7.36 µM (active)
CCN(CC)CCCNc1ncnc2c1cnn2-c1ccc(C)c(C)c1	6.56 µM (active)
CC1=NN(C(=O)c2ccc(C)o2)C(O)(c2ccccc2)C1 (stereo not given)	16.5 µM (active)
COc1cnn(-c2ccc(Br)cc2)c(=O)c1SCc1ccccc1	13.1 µM (active)
N/C(=N\OC(=O)CSc1ccccc1)c1ccc([N+](=O)[O-])cc1	4.65 µM (active)
N/C(=N\OC(=O)c1cccs1)c1cccc(Br)c1	8.26 µM (active)
CCn1c(C)cc(/C=C2/SC(=S)NC2=O)c1C	10.4 µM (active)
COC(=O)c1sccc1N/N=C/c1cccc(Oc2ccccc2)c1	1.85 µM (active)
OC[C@H]1O[C@@H](n2cnc3c(Nc4ccccc4)ncnc32)[C@H](O)[C@@H]1O	3.69 µM (active)
Cn1c(=O)n(CCOc2ccccc2Cl)c2ccccc21	7.36 µM (active)
Cc1nccc(-c2cc(-c3ccc(Cl)cc3Cl)no2)n1	2.33 µM (active)
Cc1cc(C)n2cc(CSc3nc4ccccc4s3)nc2n1	4.65 µM (active)
O=C(O)c1cc(N/N=C/C=C/c2ccccc2[N+](=O)[O-])ccc1Cl	3.29 µM (active)
NNc1ccc(Cl)c(C(=O)O)c1	6.56 µM (active)
COc1ccc(/C=C/c2ccncc2)cc1OC	16.5 µM (active)
O=C(N/N=C/c1ccccc1F)NC1CCCCC1	10.4 µM (active)
CC1CCCCN1c1nc(-c2ccc(C(C)(C)C)cc2)nc2ccccc12 (stereo not given)	0.585 µM (active)
Cc1ccc(/C(N)=N/OC(=O)c2ccc(C)cc2Cl)cc1	0.261 µM (active)
